Measurements reported in PubChem BioAssay (NCI).
Compounds without any hit were thinned out: in the full panel of roughly 83,000, 20% have a hit.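 Plates (96-well) were seeded with cells, treated with compound at one concentration, and incubated for 48 hours before percent growth was determined.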 Calls of active or inactive are those of the source. Rule for the calls: active = growth percent below 10; inactive = the rest.

What was measured:
Test in all cases: NCI-60 one-dose screen, 48 h (100 = growth as untreated, 0 = no growth, -100 = all killed)
Conditions in all cases: 10 µM unless noted
SR leukemia = system: SR leukemia
RPMI-8226 leukemia = system: RPMI-8226 leukemia
OVCAR-8 ovarian = system: OVCAR-8 ovarian
OVCAR-5 ovarian = system: OVCAR-5 ovarian
OVCAR-4 ovarian = system: OVCAR-4 ovarian
SK-OV-3 ovarian = system: SK-OV-3 ovarian
IGROV1 ovarian = system: IGROV1 ovarian
OVCAR-3 ovarian = system: OVCAR-3 ovarian
HS 578T breast = system: HS 578T breast
NCI/ADR-RES ovarian = system: NCI/ADR-RES ovarian
T-47D breast = system: T-47D breast
BT-549 breast = system: BT-549 breast
MDA-MB-435 melanoma = system: MDA-MB-435 melanoma
SW-620 colon = system: SW-620 colon
MCF7 breast = system: MCF7 breast
HCT-116 colon = system: HCT-116 colon
HCC-2998 colon = system: HCC-2998 colon
KM12 colon = system: KM12 colon

Measured: growth

COc1cc(OC)c(/C=C/C(=O)c2ccc(Nc3ncnc4ccccc34)cc2)c(OC)c1
inactive: RPMI-8226 leukemia 12.2% | IGROV1 ovarian 19.3% | T-47D breast 36.2% | HCC-2998 colon 38.3%
active: SR leukemia 1.91% | OVCAR-8 ovarian -44% | OVCAR-5 ovarian 8.12% | OVCAR-4 ovarian 6.46% | SK-OV-3 ovarian -42.4% | OVCAR-3 ovarian -67.8% | HS 578T breast -13.2% | NCI/ADR-RES ovarian -17.2% | BT-549 breast -29.3% | MDA-MB-435 melanoma -79.1% | SW-620 colon -66.8% | MCF7 breast 0.53% | HCT-116 colon -33.7% | KM12 colon 6.21%

CC(N)C(=O)NNc1n[nH]c(=S)n1N (centres undefined)
inactive: SR leukemia 103% | RPMI-8226 leukemia 104% | OVCAR-8 ovarian 100% | OVCAR-5 ovarian 92.9% | OVCAR-4 ovarian 105% | SK-OV-3 ovarian 109% | IGROV1 ovarian 98.8% | OVCAR-3 ovarian 97.6% | HS 578T breast 88.2% | NCI/ADR-RES ovarian 99.9% | T-47D breast 98.6% | BT-549 breast 87.1% | MDA-MB-435 melanoma 96.1% | SW-620 colon 93.1% | MCF7 breast 93.7% | HCT-116 colon 103% | HCC-2998 colon 102% | KM12 colon 102%

CC1CCN(C(=O)OCc2nc3nc(Cl)nc(N4CCOCC4)c3[nH]2)CC1
active: SR leukemia -28.6% | RPMI-8226 leukemia -29.7% | OVCAR-8 ovarian -29% | OVCAR-5 ovarian -38.2% | OVCAR-4 ovarian -54.1% | IGROV1 ovarian -68% | OVCAR-3 ovarian -92.8% | HS 578T breast -13.5% | NCI/ADR-RES ovarian -18.6% | T-47D breast -61.6% | BT-549 breast -66% | MDA-MB-435 melanoma -76.5% | SW-620 colon -55.6% | MCF7 breast -18.9% | HCT-116 colon -74.1% | HCC-2998 colon 2.05% | KM12 colon 9.43%
inactive: SK-OV-3 ovarian 62.8%
